From PubChem BioAssay
KCC2 mod: KCC2 (human) Cl- transport modulation | KCC2 cells, thallium flux FluoZin-2 fluorescence | actives 2.2% (n = 190,000) | Q9H2X9 | AID 1456 | B-score of Tl+ flux slope (higher = more flux/activation; lower = inhibition) at 10 µM;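 active means thallium flux slope and its plate-corrected score both differing from the plate sample mean at a set confidence after two filtering rounds, in either direction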;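 further: slope of fluorescence scaled to starting intensity during 10 to 20 s after thallium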
S1P3 antagonist: antagonists of human S1P3 receptor | inhibition, % at 4.98 µM | actives 0.27% (n = 170,000) | Q99500 | CHO S1P3 NFAT-BLA reporter, FRET fluorescence, antagonist mode;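 active means inhibition above the plate cutoff, the mean inhibition of test wells on that plate plus 3 SD, cut at about 28% in these data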;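 further: cells challenged with S1P at its EC80 of 0.8 µM; blue over green emission ratio from cleaved BLA substrate after 4 h stimulation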
PGE2 EP2 inh: blocks the human prostaglandin E2 receptor EP2. P43116. C6 glioma cells expressing human EP2, cAMP TR-FRET; cells stimulated with saturating PGE2. inhibition, % at 25 µM. actives 0.52% (n = 260,000);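 active means percent inhibition above 40 after rounding to a whole number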;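 further: rat C6 glioma host cells with rolipram phosphodiesterase inhibitor present; the protocol text gives 20 µM as final concentration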
EP2 mod: modulates human prostaglandin E2 receptor EP2 signaling. P43116. EP2-expressing cells, cAMP HTRF FRET, PGE2 co-stimulation. induction, % at 25 µM. actives 0.83% (n = 260,000). AID 940;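 active means compounds whose cAMP rise, as percent of the full-agonist control response, exceeds 60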;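 further: rat C6 glioma line stably carrying human EP2 under a CMV promoter; the protocol text gives 20 µM as final concentration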
KCC2 sec1: confirmation of human KCC2 transport modulators. shares compounds with KCC2 mod. HEK293-KCC2, thallium flux, FluoZin2 fluorescence; hits give high values. normalised thallium flux (F/F0 slope) at 10 µM. actives 15% (n = 3,700). AID 1713;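 active means thallium flux slope above the same plate's solvent-only control mean plus 3 SD; inconclusive means the two replicate wells disagree; inactive means no significant difference from solvent-only control wells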
KCC2 bumet counter: thallium flux despite bumetanide block in KCC2 cells, secondary assay 3; shares compounds with KCC2 mod; actives 49% (n = 3,700); normalized thallium flux at 10 µM; HEK293-KCC2 + bumetanide/ouabain, thallium flux FluoZin2; hits give high values;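 active means thallium entry rate above the same plate's blocked-transporter control wells by more than 3 SD; inconclusive means the two repeat wells disagree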;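 further: raw slope of fluorescence over initial fluorescence between 10 and 20 s after thallium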
KCC2 sec2: confirmation of human KCC2 transport modulators | shares compounds with KCC2 mod | HEK293-KCC2, thallium flux FluoZin2 fluorescence; actives lie on both sides; F/F0 rise rate, 10–20 s post-thallium | normalized thallium flux at 10 µM | actives 23% (n = 3,700) | AID 1715;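 active means thallium flux slope more than 3 SD above or below the plate's solvent-only control mean, mostly below; inconclusive means the two repeat wells disagreed; inactive means no significant shift from solvent-only controls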
HEK293 Tl flux: acts in parental HEK cells, KCC2 counter-screen. actives 46% (n = 3,700). thallium flux rate (normalised fluorescence) at 10 µM. shares compounds with KCC2 mod. HEK293 parental cells, thallium flux FluoZin2, ouabain; baseline-ratio fluorescence slope, 10–20 s after thallium. AID 1716;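 active means thallium flux rate significantly above the same plate's solvent-only control wells, beyond their mean plus 3 SD; inconclusive means the two replicate wells gave conflicting results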
KCC2 retest ouab: confirmation of human KCC2 modulators with ouabain | shares compounds with KCC2 mod | HEK293-KCC2, thallium flux FluoZin2 fluorescence; bidirectional: low = inhibitor, high = activator | raw Tl+ flux slope (below DMSO = inhibition, above = activation) at 10 µM | actives 48% (n = 3,700) | AID 1717;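 active means thallium flux slope beyond 3 SD from same-plate DMSO control mean in most replicates, usually higher, sometimes lower; inconclusive means repeat tests gave conflicting results; inactive means no significant difference from controls in most replicates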;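 further: slope of initial-normalized fluorescence between seconds 10 and 20 after thallium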
HEK counter2: parental HEK flux effect, counter-screen 2; HEK293 parental, thallium flux FluoZin-2 fluorescence slope; shares compounds with KCC2 mod; actives 33% (n = 3,700); thallium flux slope at 10 µM;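 active means thallium flux slope above the same plate's solvent-control mean plus 3 SD in both duplicate wells; inconclusive means duplicate wells that disagreed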;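 further: run without ouabain in cells lacking the KCC2 cotransporter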
Of the large screens only hits and unclear results are named; the others gave an inactive call (follow-up assays come after a bar, where shown). Most compounds without a hit are left out; they make up all but 3.1% or so of the library.

Cc1ccc(Nc2nnc(SCC(=O)c3ccc(Br)s3)s2)c(C)c1	KCC2 mod -3.9 | KCC2 sec1 inactive | KCC2 bumet counter inconclusive | KCC2 sec2 inconclusive | HEK293 Tl flux inactive | KCC2 retest ouab 0.013 | HEK counter2 inactive
CC1CCCCN1S(=O)(=O)c1cccc(C(=O)O)c1 (configuration not stated)	none (no result: KCC2 mod, S1P3 antagonist)
Cc1cc(-c2ccccc2)c(C#N)c(=S)[nH]1	KCC2 mod 6.95 | KCC2 sec1 0.0171 | KCC2 bumet counter 0.0283 | KCC2 sec2 inactive | HEK293 Tl flux 0.0162 | KCC2 retest ouab inactive | HEK counter2 0.012
Cc1ccccc1NC(=S)N/N=C/C(C)c1ccccc1 (configuration not stated)	KCC2 mod 14 | KCC2 sec1 inactive | KCC2 bumet counter 0.027 | KCC2 sec2 inactive | HEK293 Tl flux 0.015 | KCC2 retest ouab inconclusive | HEK counter2 0.018
COc1ccc(Cl)cc1C(=O)Nc1ccc(N2CCN(S(C)(=O)=O)CC2)cc1	none (no result: KCC2 mod, S1P3 antagonist)
CCn1c(NC(=O)c2cccs2)nc2ccccc21	KCC2 mod 27 | KCC2 sec1 inactive | KCC2 bumet counter 0.03 | KCC2 sec2 inactive | HEK293 Tl flux 0.019 | KCC2 retest ouab inconclusive | HEK counter2 0.021
COc1ccc(N2C(=S)N=C(Nc3cccc(C)c3)C23CCCCC3)cc1	KCC2 mod 4.32 | KCC2 sec1 inactive | KCC2 bumet counter 0.0112 | KCC2 sec2 inactive | HEK293 Tl flux 0.0106 | KCC2 retest ouab inactive | HEK counter2 0.0113
CC1CN(c2nc3c(c(=O)[nH]2)CCN(Cc2ccc(N(C)C)cc2)C3)CC(C)O1 (configuration not stated)	none (no result: KCC2 mod, S1P3 antagonist, PGE2 EP2 inh)
NS(=O)(=O)c1ccccc1	none (no result: KCC2 mod)
Cc1nn(-c2ccccc2)nc1C(=O)Nc1nnc(C(F)(F)F)s1	KCC2 mod 24 | KCC2 sec1 0.016 | KCC2 bumet counter 0.049 | KCC2 sec2 inactive | HEK293 Tl flux 0.019 | KCC2 retest ouab 0.04 | HEK counter2 0.013
CS(=O)(=O)N(CC(=O)N1CCN(c2ccc(F)cc2)CC1)c1ccc(F)c(Cl)c1	KCC2 mod -4.4 (no result: S1P3 antagonist) | KCC2 sec1 inconclusive | KCC2 bumet counter inactive | KCC2 sec2 0.028 | HEK293 Tl flux inactive | KCC2 retest ouab 0.016 | HEK counter2 inactive
COC(=O)C1CC23C=CNC4CCC5(c6ccccc6NC15C2C)C43 (configuration not stated)	none (no result: KCC2 mod, S1P3 antagonist)
CCCCn1c(SCC(=O)NCc2ccccc2)nc2ccc(N3CCOCC3)cc2c1=O	KCC2 mod 4 (no result: S1P3 antagonist) | KCC2 sec1 inactive | KCC2 bumet counter 0.016 | KCC2 sec2 inactive | HEK293 Tl flux 0.011 | KCC2 retest ouab inconclusive | HEK counter2 inconclusive
Cc1ccnc2nc(C(=O)Nc3nnc(-c4ccc(Cl)cc4)o3)nn12	none
Cc1ccc2c(C)cc(SCCN3CCOCC3)nc2c1C	none (no result: KCC2 mod, S1P3 antagonist)
CC(=O)N1CCN(c2c3c(nc4c(-c5cccs5)c(C)nn24)CCC3)CC1	none (no result: KCC2 mod, S1P3 antagonist, PGE2 EP2 inh)
CCCOc1ccc(C(=O)Nc2sc3c(c2C#N)CCCC3)cc1	none (no result: KCC2 mod, S1P3 antagonist)
O=C(Oc1ccc2[nH]cc(CCN3C(=O)c4ccccc4C3=O)c2c1)c1ccco1	none (no result: KCC2 mod)
COc1cccc(C(=O)Nc2nnc(-c3ccc(F)cc3)o2)c1	KCC2 mod 14.7 | KCC2 sec1 0.00955 | KCC2 bumet counter 0.0498 | KCC2 sec2 0.0473 | HEK293 Tl flux 0.0345 | KCC2 retest ouab 0.0474 | HEK counter2 0.0231
Cc1cc(Cl)ccc1OCc1n[nH]c(=S)n1C1CCCCC1	KCC2 mod 16 (no result: S1P3 antagonist) | KCC2 sec1 inactive | KCC2 bumet counter 0.041 | KCC2 sec2 0.049 | HEK293 Tl flux 0.04 | KCC2 retest ouab 0.036 | HEK counter2 0.031
CCn1c(SCc2nc(-c3ccccc3)no2)nnc1-c1cccs1	none (no result: KCC2 mod, S1P3 antagonist) | KCC2 sec1 inactive | KCC2 bumet counter inactive | KCC2 sec2 inactive | HEK293 Tl flux inactive | KCC2 retest ouab 0.016 | HEK counter2 inconclusive
CC1=NN(C(N)=S)C(=O)C1N=Nc1cccc2ccccc12 (configuration not stated)	KCC2 mod 5.42 | KCC2 sec1 inactive | KCC2 bumet counter 0.0464 | KCC2 sec2 inactive | HEK293 Tl flux 0.0114 | KCC2 retest ouab inconclusive | HEK counter2 inconclusive
CCOC(=O)c1cccc2c1-c1ccccc1/C2=N/O	none
Cc1cc(NC(=O)CS(=O)(=O)c2cn(Cc3ccccc3Cl)c3ccccc23)no1	KCC2 mod -2.92 (no result: S1P3 antagonist) | KCC2 sec1 inactive | KCC2 bumet counter inactive | KCC2 sec2 inconclusive | HEK293 Tl flux 0.00602 | KCC2 retest ouab 0.0149 | HEK counter2 inconclusive
Cc1sc(NC(=O)CN(Cc2ccccc2)C(=O)C2CCCCC2)c(C(N)=O)c1C	none (no result: KCC2 mod, S1P3 antagonist)
COc1ccc(NC(=O)CC2C(=O)N(C)C(=S)N2Cc2ccc3c(c2)OCO3)cc1 (configuration not stated)	KCC2 mod 7.34 | KCC2 sec1 inactive | KCC2 bumet counter inactive | KCC2 sec2 inactive | HEK293 Tl flux inactive | KCC2 retest ouab inactive | HEK counter2 inactive
COc1ccc(CNS(=O)(=O)c2ccc3c(c2)CCN3C(=O)C2CC2)cc1	none (no result: S1P3 antagonist)
COC(=O)c1sccc1NS(=O)(=O)c1ccc(OC)cc1	none (no result: KCC2 mod) | KCC2 sec1 inactive | KCC2 bumet counter 0.013 | KCC2 sec2 inactive | HEK293 Tl flux 0.012 | KCC2 retest ouab inconclusive | HEK counter2 0.015
COc1ccc(CNC(=S)NC(C)CCc2ccccc2)cc1 (configuration not stated)	KCC2 mod -4.88 | KCC2 sec1 0.00532 | KCC2 bumet counter inconclusive | KCC2 sec2 inconclusive | HEK293 Tl flux 0.00582 | KCC2 retest ouab 0.0132 | HEK counter2 inactive
COc1ccc(OC)c(NC(=O)CSc2nnc(-c3ccco3)n2C)c1	none (no result: KCC2 mod, S1P3 antagonist)
Oc1c(N=NC(=S)Nc2ccccc2F)c2ccccc2n1Cc1ccc(F)cc1	KCC2 mod 8.29 | KCC2 sec1 inactive | KCC2 bumet counter 0.0297 | KCC2 sec2 inactive | HEK293 Tl flux 0.0128 | KCC2 retest ouab inactive | HEK counter2 0.0144
O=C(C1CC1)N1CCc2cc(S(=O)(=O)NC3CCN(Cc4ccccc4)CC3)ccc21	none (no result: KCC2 mod, PGE2 EP2 inh) | KCC2 sec1 inactive | KCC2 bumet counter inconclusive | KCC2 sec2 inconclusive | HEK293 Tl flux inactive | KCC2 retest ouab 0.016 | HEK counter2 inactive
